Measured values: article PMC4336329 (PLoS ONE, 2015)
Hit rate of the full screen: of about 310,000 compounds, about 14,000 (4.5%) showed an effect of 50% or more. Effects have a minus sign here. The full list was thinned out, with strong results kept by preference.

Each molecule was assayed against human ether-à-go-go-related gene (hERG) potassium channel (human, UniProt Q12809) (assay: primary screen, population patch clamp on CHO cells stably expressing hERG; higher = less effect of the substance).
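Further: peak tail current of the secondary pulse compared with the same well before compound.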

human ether-à-go-go-related gene (hERG) potassium channel, sequence (Q12809 whole entry, looked up): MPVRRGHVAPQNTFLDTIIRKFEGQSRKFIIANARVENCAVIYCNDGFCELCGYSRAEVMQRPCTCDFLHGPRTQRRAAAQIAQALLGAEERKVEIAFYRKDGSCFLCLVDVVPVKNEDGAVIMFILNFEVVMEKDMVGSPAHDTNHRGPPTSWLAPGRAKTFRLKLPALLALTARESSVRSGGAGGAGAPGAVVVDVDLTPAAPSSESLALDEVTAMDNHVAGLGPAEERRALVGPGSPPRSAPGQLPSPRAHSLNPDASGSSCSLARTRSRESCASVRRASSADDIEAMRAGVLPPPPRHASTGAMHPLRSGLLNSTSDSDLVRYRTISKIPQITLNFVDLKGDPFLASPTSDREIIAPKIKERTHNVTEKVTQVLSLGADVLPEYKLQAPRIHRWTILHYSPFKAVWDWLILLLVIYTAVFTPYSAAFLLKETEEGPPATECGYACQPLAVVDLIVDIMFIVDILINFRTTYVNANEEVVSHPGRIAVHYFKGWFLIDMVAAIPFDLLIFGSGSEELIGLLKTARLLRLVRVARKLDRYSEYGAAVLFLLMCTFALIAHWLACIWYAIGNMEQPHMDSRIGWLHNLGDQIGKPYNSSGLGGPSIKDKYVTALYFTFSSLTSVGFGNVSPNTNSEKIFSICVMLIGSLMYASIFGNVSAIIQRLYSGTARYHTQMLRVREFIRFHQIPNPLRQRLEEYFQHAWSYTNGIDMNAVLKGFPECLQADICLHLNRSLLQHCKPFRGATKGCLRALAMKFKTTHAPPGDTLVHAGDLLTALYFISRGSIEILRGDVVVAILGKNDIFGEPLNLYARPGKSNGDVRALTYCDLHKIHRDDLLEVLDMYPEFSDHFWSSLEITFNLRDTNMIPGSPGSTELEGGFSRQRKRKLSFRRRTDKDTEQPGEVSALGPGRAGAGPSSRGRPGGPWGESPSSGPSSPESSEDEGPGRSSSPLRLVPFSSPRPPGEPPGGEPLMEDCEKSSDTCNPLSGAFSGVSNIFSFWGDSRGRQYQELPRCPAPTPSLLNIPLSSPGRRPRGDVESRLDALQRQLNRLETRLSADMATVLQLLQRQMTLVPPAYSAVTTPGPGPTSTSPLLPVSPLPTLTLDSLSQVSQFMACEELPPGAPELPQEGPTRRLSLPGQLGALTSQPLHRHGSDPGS

| SMILES | hERG current change (%, negative = inhibition) at 10uM |
| --- | --- |
| COc1ccc(NC(=S)N2CCC(N(C)CCN3CCOCC3)CC2)cc1Cl | -26.8% |
| COc1ccc(-c2nc(CSCC(=O)NC3CCN(Cc4ccccc4)CC3)c(C)o2)cc1OC | -40.9% |
| O=C(Nc1ccccc1F)C1CCN(S(=O)(=O)c2cccnc2)CC1 | 9.24% |
| CC(C)N(CC#CC(O)(c1ccccc1)c1ccccc1)C(C)C | -70.4% |
| COC(=O)c1ccc(NC(=S)NC2CCc3ccccc32)cc1 (stereo not shown) | -13.9% |
| CCOc1ccc(OCCC(=O)OCC(=O)Nc2ccc3c(c2)OCCO3)cc1 | -5.02% |
| COC(=O)Cc1ccc(NC(=S)NCc2ccccc2Cl)cc1 | -6.56% |
| c1ccc(NC2=NCCN2CCCC2CCCC2)cc1 | -53.4% |
| CC1CCCN(CCCNC(=O)CCn2nc(-c3ccccc3)ccc2=O)C1 (stereo not shown) | -39% |
| Nc1ncnc2c1ncn2CCOc1ccccc1 | 5.18% |
| Cc1c(C=O)c2ccccc2n1Cc1ccc([N+](=O)[O-])cc1 | -78.1% |
| O=C1NC(=Nc2ccccc2)/C(=C/c2ccco2)S1 | 12.4% |
| Cc1ccc(C[n+]2cc(-c3ccc(Cl)cc3)n3c2CCC3)cc1.[Cl-] | -51.3% |
| CC(=O)Nc1ccc(S(=O)(=O)N2CCN(Cc3cccc([N+](=O)[O-])c3)CC2)cc1.O=C(O)C(=O)O | -3.41% |
| C=CCNC(=S)NNC(=O)c1ccncc1 | 1.85% |
| CCN(CC(=O)NCc1ccc(Cl)cc1)C(=O)c1ccc(S(=O)(=O)N(C)C)cc1 | -33.2% |
| Cc1ccc(NC2CCCN(C(=O)CCc3ccncc3)C2)cc1C (stereo not shown) | -24.5% |

| SMILES | hERG current change (%, negative = inhibition) at 10uM |
| --- | --- |
| CC(=O)NCCC(=O)Nc1cc(S(=O)(=O)N2CCCCC2)ccc1Oc1ccccc1 | -64.9% |
| CCN(CCCC(=O)c1ccc(F)cc1)CCc1ccccc1.Cl | -84.5% |
| CC(Sc1nnc(C2CCCCC2)n1N)C(=O)NCc1ccc2c(c1)OCO2 (stereo not shown) | 3.2% |
| CC(NC(=O)c1cc(F)c(F)cc1Cl)c1ccncc1 (stereo not shown) | 1.1% |
| COc1ccccc1C(=O)NCCOc1ccc(C)c(C)c1 | 18.5% |
| COc1ccc(S(=O)(=O)Nc2nc3c(s2)C(=O)CC(C)(C)C3)cc1 | -10.3% |
| O=C(C1=C[C@H](c2csc3ccccc23)C[C@H](OCc2ccc(CO)cc2)O1)N1CCOCC1 | -59.2% |
| COc1ccc(OCCCN2CCCCCC2)cc1.O=C(O)C(=O)O | -19.3% |
| O=S(=O)(NCc1ccc(C(F)(F)F)cc1)c1ccc(-n2cnnn2)cc1 | -22.2% |
| COc1ccc(N(C2=NCCCS2)S(=O)(=O)c2ccc(C(C)(C)C)cc2)cc1 | 0.221% |
| C#CCOCCOCCOCCNc1nc(N2CCN(C(=O)[C@H](CCC(=O)O)n3cc(C(N)CO)nn3)CC2)nc(N2CCN(C(=O)[C@H](Cc3ccc(O)cc3)n3cc(C(N)[C@H](C)CC)nn3)CC2)n1.Cl (stereo partly shown) | 9.89% |
| C=CCc1cccc(CNc2nc3ccccc3n2CCC)c1O | 5.13% |
| CCOC(=O)/C=c1\s/c(=C\c2ccc(C(=O)OC)cc2)c(=O)n1CC(=O)Nc1ccccc1.Cl | 19.5% |
| O=C(CN1CCN(Cc2ccccc2Cl)CC1)N/N=C/c1ccccn1 | -25.8% |
| COC(=O)c1sccc1-n1cccc1C(=O)C(=O)N1CCCC1 | 14.3% |
| Cc1ccc(S(=O)(=O)c2nc(Nc3nccs3)sc2Cl)cc1 | 11.6% |
| CC(=O)c1ccc(-c2ccc(C(=O)NCC3CCCO3)o2)cc1 (stereo not shown) | -50.5% |
